As a reminder, the inhibition is the drop in the measured response relative to a control, in per cent.

Structures are written as SMILES.

Experiment [1] has as its target Glycogen synthase kinase-3 beta (Homo sapiens) (UniProt P49841). Particulars: at 1 µM.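 Further: reported values are mean percent inhibition of GSK3B.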
The target in experiment [2] is Homeodomain-interacting protein kinase 1 (Homo sapiens) (UniProt Q86Z02). To be noted: at 0.1 µM.
Experiment [3] has the same target. Particulars: at 1 µM.
Experiment [4] concerns the target T1, Homeodomain-interacting protein kinase 4 (Homo sapiens) (UniProt Q8NE63).
T1 sequence (whole entry): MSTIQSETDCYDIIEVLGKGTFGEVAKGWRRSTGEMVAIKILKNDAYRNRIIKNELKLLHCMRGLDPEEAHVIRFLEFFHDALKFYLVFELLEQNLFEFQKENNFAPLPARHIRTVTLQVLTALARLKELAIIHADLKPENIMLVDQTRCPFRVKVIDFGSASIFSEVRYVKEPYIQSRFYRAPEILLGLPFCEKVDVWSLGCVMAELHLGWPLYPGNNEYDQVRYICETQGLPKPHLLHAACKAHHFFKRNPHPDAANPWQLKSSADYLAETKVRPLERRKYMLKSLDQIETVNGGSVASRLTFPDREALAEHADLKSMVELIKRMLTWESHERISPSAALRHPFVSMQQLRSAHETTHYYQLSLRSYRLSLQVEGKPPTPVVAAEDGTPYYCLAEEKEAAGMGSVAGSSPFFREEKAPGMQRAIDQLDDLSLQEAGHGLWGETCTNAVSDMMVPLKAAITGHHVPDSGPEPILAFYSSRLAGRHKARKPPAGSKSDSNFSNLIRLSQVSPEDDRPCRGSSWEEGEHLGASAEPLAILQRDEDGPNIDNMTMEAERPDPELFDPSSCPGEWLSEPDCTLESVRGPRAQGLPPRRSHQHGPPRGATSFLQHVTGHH
To be noted: at 0.1 µM.

Experiment [5] concerns the target T1, Homeodomain-interacting protein kinase 4 (Homo sapiens). To be noted: at 1 µM.
The target in experiment [6] is Mitogen-activated protein kinase 9 (Homo sapiens) (UniProt P45984). To be noted: at 0.1 µM.
Chain of Mitogen-activated protein kinase 9 (Homo sapiens) (P45984 whole entry, looked up): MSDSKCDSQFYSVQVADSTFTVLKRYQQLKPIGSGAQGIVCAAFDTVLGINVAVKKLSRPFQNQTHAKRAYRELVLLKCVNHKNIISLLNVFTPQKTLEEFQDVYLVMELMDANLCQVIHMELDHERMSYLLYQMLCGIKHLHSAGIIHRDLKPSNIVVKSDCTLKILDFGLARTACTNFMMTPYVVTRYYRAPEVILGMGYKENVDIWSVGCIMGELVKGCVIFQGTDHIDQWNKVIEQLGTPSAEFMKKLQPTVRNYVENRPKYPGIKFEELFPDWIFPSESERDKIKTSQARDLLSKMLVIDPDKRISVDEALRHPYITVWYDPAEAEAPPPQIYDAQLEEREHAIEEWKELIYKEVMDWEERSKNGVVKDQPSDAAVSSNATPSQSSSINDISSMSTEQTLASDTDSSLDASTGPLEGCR
Experiment [7] shares this target. Particulars: at 1 µM.
The target in experiment [8] is Mitogen-activated protein kinase 1 (Homo sapiens) (UniProt P28482). Particulars: at 0.1 µM.
Chain of Mitogen-activated protein kinase 1 (Homo sapiens) (P28482 whole entry): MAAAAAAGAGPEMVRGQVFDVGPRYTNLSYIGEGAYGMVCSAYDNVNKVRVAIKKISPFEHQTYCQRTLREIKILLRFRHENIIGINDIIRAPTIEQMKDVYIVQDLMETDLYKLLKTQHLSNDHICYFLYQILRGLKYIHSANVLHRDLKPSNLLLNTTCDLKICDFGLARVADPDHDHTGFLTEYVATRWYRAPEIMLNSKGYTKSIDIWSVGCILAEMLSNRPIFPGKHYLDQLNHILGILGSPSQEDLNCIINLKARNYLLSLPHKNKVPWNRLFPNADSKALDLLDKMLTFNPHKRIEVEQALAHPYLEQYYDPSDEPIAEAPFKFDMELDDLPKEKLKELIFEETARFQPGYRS
Experiment [9] has the same target. To be noted: at 1 µM.
The target in experiment [10] is Mitogen-activated protein kinase 3 (Homo sapiens) (UniProt P27361). Particulars: at 0.1 µM.
Chain of Mitogen-activated protein kinase 3 (Homo sapiens) (P27361 whole entry): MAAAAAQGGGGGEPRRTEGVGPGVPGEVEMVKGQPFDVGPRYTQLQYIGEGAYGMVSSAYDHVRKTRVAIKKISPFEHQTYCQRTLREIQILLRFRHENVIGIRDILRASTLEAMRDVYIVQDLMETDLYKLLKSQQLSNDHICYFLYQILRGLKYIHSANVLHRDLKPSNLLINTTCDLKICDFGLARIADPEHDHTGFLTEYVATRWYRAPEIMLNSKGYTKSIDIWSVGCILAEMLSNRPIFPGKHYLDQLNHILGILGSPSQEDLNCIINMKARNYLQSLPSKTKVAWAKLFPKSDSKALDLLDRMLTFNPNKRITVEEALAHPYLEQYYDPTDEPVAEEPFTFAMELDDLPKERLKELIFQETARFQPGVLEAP
Experiment [11] shares this target. Particulars: at 1 µM.
The target of experiment [12] is SRSF protein kinase 3 (Homo sapiens) (UniProt Q9UPE1). Particulars: at 0.1 µM.
Chain of SRSF protein kinase 3 (Homo sapiens) (Q9UPE1 whole entry): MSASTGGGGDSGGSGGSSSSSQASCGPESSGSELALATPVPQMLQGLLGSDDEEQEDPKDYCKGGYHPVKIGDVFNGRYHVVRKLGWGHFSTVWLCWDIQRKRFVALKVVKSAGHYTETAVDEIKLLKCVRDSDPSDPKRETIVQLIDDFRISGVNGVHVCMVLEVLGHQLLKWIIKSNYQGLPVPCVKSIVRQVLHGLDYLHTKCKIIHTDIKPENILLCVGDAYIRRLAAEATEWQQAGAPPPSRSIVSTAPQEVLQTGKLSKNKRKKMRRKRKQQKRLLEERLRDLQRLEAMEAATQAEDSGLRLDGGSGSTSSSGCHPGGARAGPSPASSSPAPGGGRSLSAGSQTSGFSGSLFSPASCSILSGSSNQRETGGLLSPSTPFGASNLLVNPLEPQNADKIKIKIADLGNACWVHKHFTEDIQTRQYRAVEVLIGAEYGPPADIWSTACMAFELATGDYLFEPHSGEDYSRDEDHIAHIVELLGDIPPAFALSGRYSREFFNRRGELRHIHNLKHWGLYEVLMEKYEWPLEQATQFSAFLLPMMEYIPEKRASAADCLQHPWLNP
For experiment [13] the target is unchanged. Particulars: at 1 µM.
Experiment [14] concerns the target Mitogen-activated protein kinase 14 (Homo sapiens) (UniProt Q16539). To be noted: at 0.1 µM.
Experiment [15] has the same target. To be noted: at 1 µM.
In experiment [16] the target is Mitogen-activated protein kinase 11 (Homo sapiens) (UniProt Q15759). To be noted: at 0.1 µM.
Chain of Mitogen-activated protein kinase 11 (Homo sapiens) (Q15759 whole entry): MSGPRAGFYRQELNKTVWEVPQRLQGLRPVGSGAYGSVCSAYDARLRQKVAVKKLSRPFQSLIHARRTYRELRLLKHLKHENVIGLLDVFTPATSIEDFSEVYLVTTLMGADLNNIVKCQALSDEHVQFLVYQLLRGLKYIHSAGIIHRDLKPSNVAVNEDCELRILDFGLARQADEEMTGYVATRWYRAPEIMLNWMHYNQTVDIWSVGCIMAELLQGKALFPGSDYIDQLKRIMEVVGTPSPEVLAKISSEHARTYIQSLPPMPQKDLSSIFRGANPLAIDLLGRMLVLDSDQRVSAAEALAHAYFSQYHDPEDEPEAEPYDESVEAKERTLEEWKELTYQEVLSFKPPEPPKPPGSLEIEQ
The target is the same in experiment [17]. To be noted: at 1 µM.
The target of experiment [18] is T2, Mitogen-activated protein kinase 13 (Homo sapiens) (UniProt O15264).
T2 sequence (whole entry): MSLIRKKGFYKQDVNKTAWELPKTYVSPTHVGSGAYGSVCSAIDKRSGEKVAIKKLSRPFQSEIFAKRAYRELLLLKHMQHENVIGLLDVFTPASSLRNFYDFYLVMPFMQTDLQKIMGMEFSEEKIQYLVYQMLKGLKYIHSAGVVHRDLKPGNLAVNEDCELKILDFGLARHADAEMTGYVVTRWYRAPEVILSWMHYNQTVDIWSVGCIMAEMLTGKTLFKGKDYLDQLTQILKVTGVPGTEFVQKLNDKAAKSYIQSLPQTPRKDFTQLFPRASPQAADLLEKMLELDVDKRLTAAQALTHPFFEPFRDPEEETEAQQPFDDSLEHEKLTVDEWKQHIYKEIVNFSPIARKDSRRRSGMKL
Particulars: at 0.1 µM.

The target of experiment [19] is T2, Mitogen-activated protein kinase 13 (Homo sapiens). To be noted: at 1 µM.
Experiment [20] concerns the target T3, Mitogen-activated protein kinase 12 (Homo sapiens) (UniProt P53778).
T3 sequence (whole entry): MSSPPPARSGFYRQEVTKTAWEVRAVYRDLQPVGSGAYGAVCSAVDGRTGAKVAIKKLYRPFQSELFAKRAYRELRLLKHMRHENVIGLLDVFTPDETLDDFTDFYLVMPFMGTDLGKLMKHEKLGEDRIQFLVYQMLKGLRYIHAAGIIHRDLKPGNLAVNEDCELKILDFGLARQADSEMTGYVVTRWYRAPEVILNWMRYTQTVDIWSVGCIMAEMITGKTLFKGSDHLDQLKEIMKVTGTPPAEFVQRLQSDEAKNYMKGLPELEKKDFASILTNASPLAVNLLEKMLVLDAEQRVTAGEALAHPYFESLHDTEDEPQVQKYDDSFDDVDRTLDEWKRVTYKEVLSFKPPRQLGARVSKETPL
To be noted: at 0.1 µM.

Chain of Mitogen-activated protein kinase 14 (Homo sapiens) (Q16539 whole entry): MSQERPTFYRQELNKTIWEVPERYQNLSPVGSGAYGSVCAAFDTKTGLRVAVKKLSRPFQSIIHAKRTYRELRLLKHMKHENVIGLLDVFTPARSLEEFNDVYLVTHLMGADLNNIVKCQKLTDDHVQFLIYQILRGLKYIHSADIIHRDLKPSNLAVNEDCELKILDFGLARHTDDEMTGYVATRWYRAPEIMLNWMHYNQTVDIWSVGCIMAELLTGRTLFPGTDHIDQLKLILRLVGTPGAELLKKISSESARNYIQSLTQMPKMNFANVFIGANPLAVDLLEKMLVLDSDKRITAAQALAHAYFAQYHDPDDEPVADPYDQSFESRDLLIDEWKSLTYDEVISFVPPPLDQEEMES
Chain of Homeodomain-interacting protein kinase 1 (Homo sapiens) (Q86Z02 whole entry, looked up): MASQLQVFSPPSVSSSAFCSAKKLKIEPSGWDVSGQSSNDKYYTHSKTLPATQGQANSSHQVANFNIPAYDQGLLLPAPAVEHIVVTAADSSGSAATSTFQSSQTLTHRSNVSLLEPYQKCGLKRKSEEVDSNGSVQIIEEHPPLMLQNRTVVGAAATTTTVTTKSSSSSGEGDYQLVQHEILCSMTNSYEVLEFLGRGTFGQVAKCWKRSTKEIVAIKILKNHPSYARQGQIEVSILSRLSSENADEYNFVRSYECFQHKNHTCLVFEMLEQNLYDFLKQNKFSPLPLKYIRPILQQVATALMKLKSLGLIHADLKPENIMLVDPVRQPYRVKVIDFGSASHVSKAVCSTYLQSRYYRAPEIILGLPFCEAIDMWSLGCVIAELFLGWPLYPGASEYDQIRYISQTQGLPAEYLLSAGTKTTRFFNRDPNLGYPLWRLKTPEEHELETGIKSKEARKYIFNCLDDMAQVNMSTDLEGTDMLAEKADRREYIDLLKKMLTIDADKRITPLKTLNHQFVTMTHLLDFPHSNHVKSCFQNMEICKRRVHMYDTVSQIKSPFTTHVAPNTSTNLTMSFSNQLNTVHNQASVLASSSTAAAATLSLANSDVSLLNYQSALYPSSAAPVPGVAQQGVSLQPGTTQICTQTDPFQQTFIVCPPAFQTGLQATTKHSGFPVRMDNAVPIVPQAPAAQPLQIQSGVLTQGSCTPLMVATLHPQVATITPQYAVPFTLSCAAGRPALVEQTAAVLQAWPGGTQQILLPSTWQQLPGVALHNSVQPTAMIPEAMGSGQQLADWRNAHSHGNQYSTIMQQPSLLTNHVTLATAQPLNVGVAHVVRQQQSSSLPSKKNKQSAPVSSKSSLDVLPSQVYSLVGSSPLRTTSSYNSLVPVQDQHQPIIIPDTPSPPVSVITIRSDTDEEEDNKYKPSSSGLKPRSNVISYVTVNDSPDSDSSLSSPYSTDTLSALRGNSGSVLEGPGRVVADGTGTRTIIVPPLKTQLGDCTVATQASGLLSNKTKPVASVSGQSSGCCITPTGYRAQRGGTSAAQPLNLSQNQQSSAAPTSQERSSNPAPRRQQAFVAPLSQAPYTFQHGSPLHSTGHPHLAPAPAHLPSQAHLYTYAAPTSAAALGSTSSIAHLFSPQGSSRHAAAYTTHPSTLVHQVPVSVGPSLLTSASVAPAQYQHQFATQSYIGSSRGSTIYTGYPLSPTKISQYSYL
Chain of Glycogen synthase kinase-3 beta (Homo sapiens) (P49841 whole entry, looked up): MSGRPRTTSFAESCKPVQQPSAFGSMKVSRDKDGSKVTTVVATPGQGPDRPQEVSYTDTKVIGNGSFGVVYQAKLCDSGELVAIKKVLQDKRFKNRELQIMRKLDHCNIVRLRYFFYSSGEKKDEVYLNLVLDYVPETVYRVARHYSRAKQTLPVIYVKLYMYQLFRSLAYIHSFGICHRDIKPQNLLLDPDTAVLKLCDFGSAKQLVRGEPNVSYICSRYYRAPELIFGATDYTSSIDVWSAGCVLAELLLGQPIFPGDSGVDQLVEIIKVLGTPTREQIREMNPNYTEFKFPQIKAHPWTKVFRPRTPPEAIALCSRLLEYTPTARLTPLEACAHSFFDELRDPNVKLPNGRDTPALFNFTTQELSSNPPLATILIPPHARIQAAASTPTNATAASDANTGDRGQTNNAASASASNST

On to `COc1cccc(-n2cnc3c(N/N=C/c4ccncc4)ncnc32)c1`, for which the inhibition in experiment [1] was 32.4%; in [2], -2.33%; in experiment [3], -0.32%; in experiment [4], -0.66%; in experiment [5], 3.74%; in [6], -1.67%. Also, the inhibition in [7] is -0.57%; in [8], -1.43%; in experiment [9], -0.07%; in [10], 0.83%; in experiment [11], 2.27%; in [12], -0.93%. In addition, the inhibition in experiment [13] was 0.28%; in experiment [14], 2.63%; in [15], -0.98%; in experiment [16], 1.35%; in experiment [17], 0.89%; in experiment [18], -0.64%. In addition, the inhibition in experiment [19] is -2.04%; in [20], -1.4%.

As to `CNC(=O)c1cncc(/C=C/c2c(C)cccc2C)c1`, the inhibition in experiment [1] is -0.33%; in [2], -0.47%; in experiment [3], 2.67%; in [4], 1.19%; in [5], 6.66%; in experiment [6], 2.54%. Also, the inhibition in experiment [7] was 1.94%; in [8], -3.06%; in experiment [9] it was 0.43%; in experiment [10] it was 0.86%; in experiment [11], 3.65%; in experiment [12] it was -0.82%. Also, the inhibition in experiment [13] is 2.87%; in experiment [14], 1.86%; in experiment [15], 7.55%; in experiment [16] it was 0.94%; in experiment [17] it was 2.24%; in experiment [18], -0.85%. The figures for the inhibition in [19] and in [20] were -0.13% and -0.99%, respectively.

As for `Fc1ccc(-c2ncn(CCCN3CCOCC3)c2-c2ccncc2)cc1`, the inhibition in experiment [1] is 1.01%; in experiment [2], -3.44%; in experiment [3] it was -1.47%; in experiment [4] it was -2.02%; in [5], -2.54%; in experiment [6], 2.43%. Besides, the inhibition in [7] was 6.68%; in experiment [8], 0.12%; in [9], 1.09%; in experiment [10], 4.06%; in experiment [11] it was 1.77%; in experiment [12], -0.25%. In addition, the inhibition in experiment [13] is -0.76%; in experiment [14] it was 7.39%; in experiment [15], 48%; in [16], 3.21%; in experiment [17], 8.94%; in experiment [18], 0.12%. In addition, the inhibition was -0.39% in [19] and 0.95% in [20].

For `C[C@@H](Oc1cc(-n2cnc3ccc(OCC4CCN(C)CC4)cc32)sc1C(N)=O)c1ccccc1Cl`, the inhibition in experiment [1] is 8.9%; in experiment [2], -1.26%; in experiment [3], 8.77%; in experiment [4], 3.09%; in [5], 21.8%; in [6], 7.22%. The inhibition was found to be 10.9% in experiment [7]; 7.6% in experiment [8]; 8.78% in experiment [9]; 4.68% in [10]; 7.74% in [11]; 0.89% in experiment [12]. Moreover, the inhibition in [13] is 0.11%; in experiment [14], 5.8%; in experiment [15] it was 6.58%; in experiment [16] it was 3.71%; in experiment [17] it was 5.93%; in experiment [18], 5.74%. Also, the results for the inhibition in experiment [19] and in experiment [20] were 6.23% and 3.48%, respectively.

`C/C(Nc1ccc(S(N)(=O)=O)cc1)=C1/C(=O)Nc2ccccc21`: the inhibition in experiment [1] was 9.04%; in [2], -1.51%; in [3], -1.35%; in experiment [4] it was 0.16%; in experiment [5] it was 2.56%; in experiment [6], -3.47%. The inhibition is 3.67% in [7]; 3.1% in experiment [8]; -2.06% in [9]; 2.55% in [10]; 0.88% in experiment [11]; -1.51% in [12]. Moreover, the inhibition in [13] is -1.15%; in experiment [14] it was 2.61%; in [15] it was 3.43%; in experiment [16], 1.67%; in experiment [17], 7.87%; in experiment [18], -0.85%. In addition, the inhibition was -1.14% in experiment [19] and -1.08% in experiment [20].

As for `Fc1ccc(-c2nc3n(c2-c2ccncc2)CCS3)cc1`, the inhibition was 7.8% in experiment [1]; -4.87% in [2]; -3.92% in experiment [3]; 0.39% in [4]; 1.1% in [5]; 7.66% in experiment [6]. Moreover, the inhibition in [7] is 25.9%; in experiment [8], 3.06%; in experiment [9], 5.59%; in experiment [10], 2.96%; in experiment [11], 4.33%; in [12], -1.07%. In addition, the inhibition was -0.89% in experiment [13]; 19.8% in experiment [14]; 67.4% in experiment [15]; 8.81% in [16]; 13.1% in [17]; 1.46% in [18]. Also, the inhibition in experiment [19] was 5.36%; in experiment [20], 1.62%.

The values above are taken from ChEMBL document CHEMBL1961873, “Compounds: GSK PKIS; Assays: Nanosyn kinase panel” (2012).
